“And” between values parts separate entries of the source, which are not always exact repeats. Equal entries are not always repeated. Structures can show the parent of a compound that is named as a salt. A number with no mark means an inactive call.

The record followed here is the supplement of paper PMC12297408.

The assay deals with Plasmodium falciparum NF54/iGP1_RE9H ulg8 stage V gametocytes. As to the kind of experiment: gametocyte viability (luciferase signal relative to DMSO control) (% of DMSO control); higher = less gametocytocidal activity, active = 50 or less. The note with it: exposure time: 72 h. Summed up:
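Viability was calculated relative to the mean of DMSO vehicle wells on each plate. Day-12 stage V gametocytes of line NF54/iGP1_RE9Hulg8 (~2.5% gametocytemia, 3% hematocrit, 0.5% Albumax II medium) were exposed in 96-well plates to compounds at final 10 µM or 1 µM, one well each, for 72 h at 37 °C. Luminescence was then read on an IVIS Lumina II after D-luciferin addition.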

`O=C(O)c1ccc(Nc2ncc3c(n2)-c2ccc(Cl)cc2C(c2c(F)cccc2F)=NC3)cc1`: the gametocyte viability runs as follows: (concentration: 1 µM) 102; (concentration: 10 µM) 103.

For the molecule `C#Cc1cccc(Nc2ncnc3cc(OC)c(OC)cc23)c1`, the gametocyte viability is 103 (concentration: 1 µM) and 96.4 (concentration: 10 µM).

With `COc1cc2c(N3CCN(C(=O)Nc4ccc(OC(C)C)cc4)CC3)ncnc2cc1OCCCN1CCCCC1` [Tandutinib (MLN518)], the gametocyte viability runs as follows: (concentration: 1 µM) 98.8; (concentration: 10 µM) 91.8.

Turning to `COc1cccc2cc(-c3nc([C@H]4CC[C@H](C(=O)O)CC4)n4ncnc(N)c34)[nH]c12`, the gametocyte viability by setting is: (concentration: 1 µM) 108; (concentration: 10 µM) 109.

Regarding `Cn1c(=O)n(-c2ccc(C(C)(C)C#N)cc2)c2c3cc(-c4cnc5ccccc5c4)ccc3ncc21`, the gametocyte viability (concentration: 1 µM) was 96.8 and the gametocyte viability (concentration: 10 µM) is 104.

As for `Nc1cc(C(F)(F)F)c(-c2cc(N3CCOCC3)nc(N3CCOCC3)n2)cn1`, the gametocyte viability is, setting by setting: (concentration: 1 µM) 107; (concentration: 10 µM) 98.6.

With `COc1cc2c(Nc3ccc(NC(=O)c4ccccc4)cc3)ncnc2cc1OCCCN1CCOCC1`, the gametocyte viability by setting is: (concentration: 1 µM) 92.3; (concentration: 10 µM) 92.5.

On to `CNC(=O)c1c(F)cccc1Nc1nc(Nc2cc3c(cc2OC)CCN3C(=O)CN(C)C)nc2[nH]ccc12`, for which the gametocyte viability by setting is: (concentration: 1 µM) 103; (concentration: 10 µM) 113.

Regarding `NC(=O)Nc1cc(-c2cccc(F)c2)sc1C(=O)N[C@H]1CCCNC1`, the gametocyte viability is, setting by setting: (concentration: 1 µM) 116; (concentration: 10 µM) 92.3.

In the case of `O=C(Nc1c[nH]nc1-c1nc2ccc(CN3CCOCC3)cc2[nH]1)NC1CC1`, the gametocyte viability runs as follows: (concentration: 1 µM) 131; (concentration: 10 µM) 113.

For the molecule `Cc1ccc(NC(=O)c2ccc(CN3CCN(C)CC3)cc2)cc1Nc1nccc(-c2cccnc2)n1` [Imatinib Mesylate], the gametocyte viability is 108 (concentration: 1 µM) and 111 (concentration: 10 µM).

`COc1ccc(-c2ccc3c(N4CCOC[C@@H]4C)nc(N4CCOC[C@@H]4C)nc3n2)cc1CO`: the gametocyte viability (concentration: 1 µM) is 96.5 and the gametocyte viability (concentration: 10 µM) was 78.9.

Turning to `Cc1[nH]c(/C=C2\C(=O)Nc3ccccc32)c(C)c1CCC(=O)O`, the gametocyte viability reads like this: (concentration: 1 µM) 96.9; (concentration: 10 µM) 105.

Turning to `COc1cc2c(Oc3ccc(NC(=O)C4(C(=O)Nc5ccc(F)cc5)CC4)cc3F)ccnc2cc1OCCCN1CCOCC1`, the gametocyte viability (concentration: 1 µM) is 86.7 and the gametocyte viability (concentration: 10 µM) was 91.5.

On to `COc1cc2ncnc(Nc3ccc(F)c(Cl)c3)c2cc1OCCCN1CCOCC1` [Gefitinib (Iressa)], for which the gametocyte viability reads like this: (concentration: 1 µM) 95.3; (concentration: 10 µM) 92.8.

With `CN(c1ncccc1CNc1nc(Nc2ccc3c(c2)CC(=O)N3)ncc1C(F)(F)F)S(C)(=O)=O`, the gametocyte viability is 117 (concentration: 1 µM) and 112 (concentration: 10 µM).

For the molecule `N#Cc1c(O)c2c(-c3ccc(-c4ccccc4O)cc3)csc2[nH]c1=O`, the gametocyte viability runs as follows: (concentration: 1 µM) 97.7; (concentration: 10 µM) 105.

With `N#CC(C#N)=C(N)/C(C#N)=C/c1cc(O)c(O)c(O)c1`, the gametocyte viability (concentration: 1 µM) was 110 and the gametocyte viability (concentration: 10 µM) is 113.

Turning to `O=c1cc(-c2cccc3c2Sc2ccccc2S3)oc(N2CCOCC2)c1`, the gametocyte viability (concentration: 1 µM) is 110 and the gametocyte viability (concentration: 10 µM) is 107.

As for `CCCS(=O)(=O)Nc1ccc(F)c(C(=O)c2c[nH]c3ncc(Cl)cc23)c1F`, the gametocyte viability (concentration: 1 µM) was 102 and the gametocyte viability (concentration: 10 µM) was 107.

On to `CN(C)Cc1cccc(N=C(c2ccccc2)c2c(O)[nH]c3cc(C(=O)N(C)C)ccc23)c1`, for which the gametocyte viability was 116 (concentration: 1 µM) and 121 (concentration: 10 µM).

Take `Cn1cnc2c(F)c(Nc3ccc(Br)cc3Cl)c(C(=O)NOCCO)cc21` [AZD6244 (Selumetinib)]: the gametocyte viability was 102 (concentration: 1 µM) and 105 (concentration: 10 µM).

With `CNC(=O)c1cc(COc2nnc(Nc3ccc(Cl)cc3)c3ccoc23)ccn1` [Telatinib (BAY 57-9352)], the gametocyte viability (concentration: 1 µM) is 115 and the gametocyte viability (concentration: 10 µM) is 115.

With `Cn1cnc(-c2cc3nccc(Oc4ccc(NC(=S)NC(=O)Cc5ccccc5)cc4F)c3s2)c1`, the gametocyte viability is 90.2 (concentration: 1 µM) and 93.5 (concentration: 10 µM).

Take `Cc1ccc(C(=O)Nc2ccc(CN3CCN(C)CC3)c(C(F)(F)F)c2)cc1C#Cc1cnc2cccnn12`: the gametocyte viability (concentration: 1 µM) was 111 and the gametocyte viability (concentration: 10 µM) is 130.

With `Cc1nc(NC(=O)N2CCC[C@H]2C(N)=O)sc1-c1csc(C(C)(C)C)n1`, the gametocyte viability by setting is: (concentration: 1 µM) 101; (concentration: 10 µM) 92.9.

Consider `CC(=O)Nc1cccc(-n2c(=O)n(C3CC3)c(=O)c3c(Nc4ccc(I)cc4F)n(C)c(=O)c(C)c32)c1`, for which the gametocyte viability (concentration: 1 µM) was 102 and the gametocyte viability (concentration: 10 µM) is 82.7.

Consider `Oc1cc(O)cc(/C=C/c2ccc(O)c(O)c2)c1` [Piceatannol], for which the gametocyte viability was 70.4 (concentration: 1 µM) and 38.4 (active) (concentration: 10 µM).

`Cc1[nH]c(/C=C2\C(=O)Nc3ccc(S(=O)(=O)N(C)c4cccc(Cl)c4)cc32)c(C)c1C(=O)N1CCN(C)CC1`: the gametocyte viability reads like this: (concentration: 1 µM) 107; (concentration: 10 µM) 92.8.

With `COc1cc(OC)c(/C=C/S(=O)(=O)Cc2ccc(OC)c(NCC(=O)O)c2)c(OC)c1`, the gametocyte viability (concentration: 1 µM) was 93.4 and the gametocyte viability (concentration: 10 µM) was 101.

For the molecule `N#CC(=Cc1ccc2[nH]ccc2c1)C(N)=C(C#N)C#N`, the gametocyte viability (concentration: 1 µM) is 100 and the gametocyte viability (concentration: 10 µM) is 104.

As for `O=C(Cc1ccc(-c2ccc(OCCN3CCOCC3)cc2)cn1)NCc1ccccc1`, the gametocyte viability was 99.7 (concentration: 1 µM) and 113 (concentration: 10 µM).

For the molecule `Cc1cc(Nc2cc(N3CCN(C)CC3)nc(/C=C/c3ccccc3)n2)n[nH]1`, the gametocyte viability reads like this: (concentration: 1 µM) 90.7; (concentration: 10 µM) 71.4.

On to `CCOc1cc2ncc(C#N)c(Nc3ccc(OCc4ccccn4)c(Cl)c3)c2cc1NC(=O)/C=C/CN(C)C` [Neratinib (HKI-272)], for which the gametocyte viability is 103 (concentration: 1 µM) and 104 (concentration: 10 µM).

Turning to `COc1ccc(S(=O)(=O)N(CCO)c2ccccc2CN(C)CC=Cc2ccc(Cl)cc2)cc1`, the gametocyte viability is 112 (concentration: 1 µM) and 102 (concentration: 10 µM).

As to `CC[C@H](Nc1ncnc2[nH]cnc12)c1nc2cccc(F)c2c(=O)n1-c1ccccc1`, the gametocyte viability is 95.1 (concentration: 1 µM) and 95.9 (concentration: 10 µM).

As to `CCCCCCCCCCCCCCCC(=O)OC(CC(=O)[O-])C[N+](C)(C)C` (racemic) [Palmitoyl-DL-carnitine], the gametocyte viability is, setting by setting: (concentration: 1 µM) 100; (concentration: 10 µM) 108.

In the case of `COc1cccc(-c2cc(=O)c3ccccc3o2)c1N`, the gametocyte viability runs as follows: (concentration: 1 µM) 97.3 and 93.2; (concentration: 10 µM) 64.5 and 69.7.

As for `CN(C)c1ccc(-c2nc3ncc(Cl)c(N4CCN(CC(=O)Nc5nccs5)CC4)c3[nH]2)cc1`, the gametocyte viability reads like this: (concentration: 1 µM) 82.4; (concentration: 10 µM) 101.

On to `C=CC(=O)Nc1cccc(Oc2nc(Nc3ccc(N4CCN(C)CC4)cc3OC)ncc2Cl)c1`, for which the gametocyte viability was 91.9 (concentration: 1 µM) and 97.3 (concentration: 10 µM).

Regarding `Cc1cnc(Nc2ccc(N3CCN(C)CC3)cc2)nc1Nc1cccc(S(=O)(=O)NC(C)(C)C)c1`, the gametocyte viability is, setting by setting: (concentration: 1 µM) 91.9; (concentration: 10 µM) 66.6.

As to `CC(C)c1cnc(NC(=O)Cc2ccccc2)s1`, the gametocyte viability was 94.5 (concentration: 1 µM) and 92 (concentration: 10 µM).

With `CC(C)(C)c1cnc(CSc2cnc(NC(=O)C3CCNCC3)s2)o1`, the gametocyte viability runs as follows: (concentration: 1 µM) 104; (concentration: 10 µM) 101.

For `CN1CC[C@H](c2c(O)cc(O)c3c(=O)cc(-c4ccccc4Cl)oc23)[C@H](O)C1` [Flavopiridol hydrochloride], the gametocyte viability by setting is: (concentration: 1 µM) 106; (concentration: 10 µM) 111.

As to `Cn1c(Nc2ccc(C(F)(F)F)cc2)nc2cc(Oc3ccnc(-c4ncc(C(F)(F)F)[nH]4)c3)ccc21`, the gametocyte viability by setting is: (concentration: 1 µM) 103; (concentration: 10 µM) 104.

`Cc1cc(Nc2cc(CN3CCOCC3)c3nc(C)c(Cc4ccc(Cl)cc4F)n3n2)n[nH]1`: the gametocyte viability (concentration: 1 µM) was 95.6 and the gametocyte viability (concentration: 10 µM) was 97.8.

For `N#C/C(=C\c1ccc(O)c(O)c1)C(N)=O`, the gametocyte viability is 93.5 (concentration: 1 µM) and 98 (concentration: 10 µM).

For the molecule `O=C1Cc2c([nH]c3ccc(Br)cc23)-c2ccccc2N1` [Kenpaullone], the gametocyte viability is 62.2 (concentration: 1 µM) and 16.3 (active) (concentration: 10 µM).

With `Cc1cccc(-c2[nH]c(C(C)(C)C)nc2-c2ccc3nccnc3c2)n1`, the gametocyte viability is 94.4 (concentration: 1 µM) and 91.7 (concentration: 10 µM).

As to `Cc1[nH]nc2ccc(-c3cncc(OC[C@@H](N)Cc4ccccc4)c3)cc12`, the gametocyte viability is 101 (concentration: 1 µM) and 104 (concentration: 10 µM).

Regarding `N=C(N)NC(=N)NCCc1ccccc1` [Phenformin hydrochloride], the gametocyte viability was 99.9 (concentration: 1 µM) and 111 (concentration: 10 µM).

For `Nc1nc2ncnc-2c[nH]1` [2-Aminopurine], the gametocyte viability by setting is: (concentration: 1 µM) 97.6; (concentration: 10 µM) 103.

As to `COC(=O)Nc1ccc(-c2nc(N3CCOCC3)c3cnn(C4CCN(C(=O)OC)CC4)c3n2)cc1`, the gametocyte viability is, setting by setting: (concentration: 1 µM) 97.3; (concentration: 10 µM) 97.2.

On to `O=c1c(O)c(-c2ccc(O)c(O)c2)oc2cc(O)cc(O)c12` [Quercetin·2H2O], for which the gametocyte viability is 102 (concentration: 1 µM) and 95.8 (concentration: 10 µM).

As for `CC(C)(C)Cn1c(N)nc2ccc(-c3[nH]c(C(C)(C)C)nc3-c3ccc(F)cc3)nc21`, the gametocyte viability is 97.8 (concentration: 1 µM) and 105 (concentration: 10 µM).

Regarding `CC[C@@H]1C(=O)N(C)c2cnc(Nc3ccc(C(=O)N[C@H]4CC[C@H](N5CCN(CC6CC6)CC5)CC4)cc3OC)nc2N1C(C)C` [BI6727 (Volasertib)], the gametocyte viability is 84.9 (concentration: 1 µM) and 61.9 (concentration: 10 µM).

As for `Cn1cc(-c2cnn3c(N)c(Br)c([C@@H]4CCCNC4)nc23)cn1`, the gametocyte viability by setting is: (concentration: 1 µM) 114; (concentration: 10 µM) 85.8.

Regarding `CCOc1ccn(-c2ccc(F)cc2)c(=O)c1C(=O)Nc1ccc(Oc2ccnc(N)c2Cl)c(F)c1`, the gametocyte viability is, setting by setting: (concentration: 1 µM) 95.8; (concentration: 10 µM) 92.2.

Take `COc1cc2/c(=N/c3ccc(Br)cc3F)nc[nH]c2cc1OCC1CCN(C)CC1` [Vandetanib (Zactima)]: the gametocyte viability is, setting by setting: (concentration: 1 µM) 88.8; (concentration: 10 µM) 108.

As to `COc1cc2ncc(-c3ccccc3)nc2cc1OC`, the gametocyte viability runs as follows: (concentration: 1 µM) 99.5; (concentration: 10 µM) 91.9.

Take `COC(=O)c1ccc2c(C(=Nc3ccc(N(C)C(=O)CN4CCN(C)CC4)cc3)c3ccccc3)c(O)[nH]c2c1` [BIBF1120 (Vargatef)]: the gametocyte viability reads like this: (concentration: 1 µM) 96; (concentration: 10 µM) 108.

Turning to `O=C(O)c1cc(N(Cc2ccccc2O)Cc2cc(O)ccc2O)ccc1O` [Lavendustin A], the gametocyte viability reads like this: (concentration: 1 µM) 98.5; (concentration: 10 µM) 99.4.

For `Cc1nc(Nc2ncc(C(=O)Nc3c(C)cccc3Cl)s2)cc(N2CCN(CCO)CC2)n1`, the gametocyte viability (concentration: 1 µM) was 95.3 and the gametocyte viability (concentration: 10 µM) is 87.3.
